Where “and” joins values, the source holds several entries; their conditions need not be identical. Equal values may be shown once. Calls of active or inactive are those of the source. The calls were made as follows: active = hit-call score of the fitted dose curve at least 0.9, where 1 is the maximum; inactive = score below 0.9.
test: IUF_NPC2-5_viability_120hr: Viability Assessment at 120 hours in the Leibniz Research Institute for Environmental Medicine (IUF) Neural Progenitor Cell Migration and Differentiation Assay (NPC2-5) (AID 2284312)
Summary of the method: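 Human fetal (GW 16-19) neural progenitor spheres of 0.3 mm were plated on poly-D-lysine/laminin in N2 differentiation medium and exposed from day 0 for 120 h, with half-medium refresh at day 3. Viability was read as alamar blue resazurin-to-resorufin fluorescence against DMSO.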

Row | Compound | outcome | AC50
1 | CCOC(=O)CC(SP(=O)(OC)OC)C(=O)OCC (centres undefined) | inactive | –
2 | CCOP(=S)(OCC)Oc1cc(C)nc(C(C)C)n1 | inactive | –
3 | CCOP(=S)(OCC)SCCSCC | inactive | –
4 | CCOP(=O)(OCC)Oc1cc(C)nc(C(C)C)n1 | inactive | –
5 | CSC1=N[C@@](C)(c2ccccc2)C(=O)N1Nc1ccccc1 | inactive | –
6 | CCOP(=S)(OCC)OC(Cl)C(Cl)(Cl)Cl (centres undefined) | inactive | –
7 | CN(C)[C@@H]1C(=O)C(C(N)=O)=C(O)[C@@]2(O)C(=O)C3=C(O)c4c(O)cccc4[C@@](C)(O)[C@H]3[C@H](O)[C@@H]12 | inactive | –
8 | O=[N+]([O-])c1cc(C(F)(F)F)c(Cl)c([N+](=O)[O-])c1Nc1ncc(C(F)(F)F)cc1Cl | – | 1.4 µM (active)
9 | C[N+]1(C)CCCCC1 | inactive | –
10 | CON=C(C(=O)OC)c1ccccc1CON=C(C)c1cccc(C(F)(F)F)c1 | inactive | –
11 | COP(=O)(NC(C)=O)SC (centres undefined) | inactive | –
12 | CC(=NC#N)N(C)Cc1ccc(Cl)nc1 | inactive | –
13 | CCOP(=S)(Oc1cnc(C(C)(C)C)nc1)OC(C)C (centres undefined) | inactive | –
14 | CCCCSP(=O)(SCCCC)SCCCC | inactive | –
15 | COP(=O)(OC)OC(Br)C(Cl)(Cl)Br (centres undefined) | inactive | –
16 | C=C(C)[C@H]1Cc2c(ccc3c2O[C@@H]2COc4cc(OC)c(OC)cc4[C@@H]2C3=O)O1 | – | 267 nM (active) and 1.57 nM (active)
17 | CN1COCN(Cc2cnc(Cl)s2)C1=N[N+](=O)[O-] | inactive | –
18 | COP(=O)(OC)C(O)C(Cl)(Cl)Cl (centres undefined) | inactive | –
19 | CCCSP(=O)(OCC)SCCC | inactive | –
20 | CC1=NNC(=O)N(/N=C/c2cccnc2)C1 | inactive | –
21 | CC[C@H](C)[C@H]1O[C@]2(C=C[C@@H]1C)C[C@@H]1C[C@@H](C/C=C(\C)[C@@H](O[C@H]3C[C@H](OC)[C@@H](O[C@H]4C[C@H](OC)[C@@H](NC)[C@H](C)O4)[C@H](C)O3)[C@@H](C)/C=C/C=C3\CO[C@@H]4[C@H](O)C(C)=C[C@@H](C(=O)O1)[C@]34O)O2 | – | 1.14 µM (active) and 2.1 µM (active)
22 | CC(C)N(C(=O)SCC(Cl)=C(Cl)Cl)C(C)C | inactive | –
23 | S=C1NCCN1 | inactive | –
24 | CCOP(=O)(NC(C)C)Oc1ccc(SC)c(C)c1 (centres undefined) | inactive | –
